Data taken from PubChem BioAssay (NCATS).
A number with no mark means an inactive call. Records with an inconclusive call do not appear. Entries that show only a call come without a potency. Calls of active or inactive are those of the source. Unless noted, calls follow the shape of the dose curve; as a rule, active = well fitted curve in the direction sought with a large enough effect; inconclusive = small, poorly fitted or top-dose-only effect, or another doubt; inactive = no such curve, though single readings can be large; an effect the other way counts as inactive or inconclusive.

What was measured:
[1] = Cell Viability - MRC5 (AID 434; calls by dose curve;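 also: potency is read from the fitted curve at half-maximal effect; cells exposed to compound for 40 hours at 37 °C; potency reflects cytotoxicity seen as loss of intracellular ATP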); conditions: MRC5 lung fibroblast viability, qHTS
In short: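 MRC5 normal human lung fibroblasts (1500/well) were treated with compounds for 40 hr at 37 °C in complete medium, and viable cells were measured as intracellular ATP by CellTiter-Glo luminescence. AC50 came from Hill fits, normalized to DMSO and 100 uM tamoxifen.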

[2] = Cellular Toxicity (caspase-3) HepG2 (AID 654); conditions: HepG2 caspase-3 activation, luminescence; series mostly up to 92.2 µM; also: potency is read from the fitted curve at half-maximal effect;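 as to caspase-3 activation: cells exposed to compound for 16 hours before reading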
In short: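 HepG2 cells (1500/well) in complete medium were treated with compounds for 16 hr at 37 °C. Caspase-3/7 activity was then read as luminescence from peptide-aminoluciferin cleavage. AC50 came from Hill fits, normalized to DMSO and 100 uM tamoxifen.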

[3] = Cellular Toxicity (caspase-3) HUV-EC-C (AID 656); conditions: HUV-EC-C cells, caspase-3 activation (apoptosis); series mostly up to 92.2 µM
In short: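 Luminescent caspase-3/7 activation (aminoluciferin substrate cleavage) in HUV-EC-C cells after 16 hr compound exposure, 37°C. Signal normalized to DMSO basal and 100 uM tamoxifen as 100%; AC50 from concentration-response fitted with the Hill equation.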

[4] = Cellular Toxicity (caspase-3) SHSY5Y (AID 657); conditions: SH-SY5Y caspase-3 activation; series mostly up to 91.7 µM
In short: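 Luminescent caspase-3/7 readout (aminoluciferin release) in SH-SY5Y cells after 16 h compound exposure in complete medium. Activity scaled between DMSO basal and 10 uM staurosporine as 100%; concentration-response fitted to Hill equation for AC50.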

[5] = Cellular Toxicity (caspase-3) MRC-5 (AID 659); conditions: MRC-5 cells, luminescence, normalized: DMSO 0%, 10 µM staurosporine 100%; series mostly up to 91.7 µM
In short: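 Luminescence from caspase-cleaved aminoluciferin substrate (Caspase-Glo 3/7, 1 hr RT) reports caspase 3/7 activity in MRC-5 lung fibroblasts after 16 hr compound exposure. Normalized to DMSO basal and 10 uM staurosporine as 100%; AC50 from Hill fits.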

[6] = Cellular Toxicity (caspase-3) Mesangial (AID 660); conditions: mesangial cells, normalized: DMSO 0%, 100 µM tamoxifen 100%; series mostly up to 91.7 µM;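 also: cells exposed to compound for 16 h before the caspase read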
In short: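 Human renal glomerular mesangial cells (1000/well) were treated with compounds for 16 h at 37 °C in complete medium, then caspase 3/7 activity was read by Caspase-Glo luminescence. Data were normalized to DMSO and 100 uM tamoxifen; AC50 from Hill fits.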

[7] = Cellular Toxicity (caspase-3) SK-N-SH (AID 661); conditions: SK-N-SH caspase-3 activation, qHTS, DMSO as zero, staurosporine as full; series mostly up to 91.7 µM
In short: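 SK-N-SH human neuroblastoma cells (1500/well) were treated with compounds for 16 hr at 37 °C in complete medium; caspase 3/7 activity was read by Caspase-Glo luminescence. AC50 came from Hill fits of data normalized to DMSO and 10 uM staurosporine.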

[8] = Cellular Toxicity (caspase-3) H-4-II-E (AID 663); conditions: H-4-II-E rat hepatoma; Potency: caspase-3 activation; series mostly up to 92.2 µM;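 also: cells exposed to compound for 16 hr before readout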
In short: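 Luminescence from caspase-cleaved aminoluciferin substrate, read 20 min after reagent addition, reports caspase 3/7 activation in rat H-4-II-E cells after 16 hr compound exposure. Normalized to DMSO (basal) and 100 uM tamoxifen (100%); AC50 from Hill fits.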

[9] = Cellular Toxicity (caspase-3) N2a (AID 665); conditions: N2a cells, luminescence, normalized: DMSO 0%, 10 µM staurosporine 100%; series mostly up to 92.2 µM;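 also: compound exposure lasted 16 h at 37 °C before readout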
In short: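 Mouse N2a neuroblastoma cells (1500/well) were treated with compounds for 16 h at 37 °C, then caspase-3/7 activity was read by Caspase-Glo luminescence after 1 h at room temperature. Data were normalized to DMSO and 10 uM staurosporine; AC50 from Hill fits.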

[10] = Cellular Toxicity (caspase-3) NIH 3T3 (AID 666); conditions: NIH 3T3 caspase-3 activation, apoptosis/toxicity, 0% DMSO, 100% is 100 µM tamoxifen; series mostly up to 92.2 µM
In short: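 Mouse NIH 3T3 fibroblasts (1000 cells/well) were treated with compound for 16 hr at 37°C in complete medium; caspase-3/7 activity was read by Caspase-Glo luminescence. Normalized to DMSO and 100 uM tamoxifen; AC50 from Hill fits.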

[11] = Cellular Toxicity (caspase-3) Renal Proximal Tubule (AID 667); conditions: renal proximal tubule cells, primary cells freshly taken from rat; Potency: caspase-3 activation; series mostly up to 91.7 µM;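 also: cells exposed to compound for 16 hours at 37 °C before detection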
In short: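 Luminescent caspase 3/7 signal from peptide-aminoluciferin cleavage measures apoptosis in freshly isolated rat kidney proximal tubule cells after 16 h compound exposure. Concentration-response data are normalized to DMSO and 10 uM staurosporine, and AC50 values come from Hill equation fits.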

[12] = MultiTox-Fluor Cytotoxicity Assay - LYMP1-001 - Dead Cells (AID 946); conditions: LYMP1-001 lymphoblastoid cells, dead-cell protease fluorescence; series mostly up to 92.2 µM
In short: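 LYMP1-001 lymphoblastoid cells (2500/well) treated 16 h at 37 C. Dead-cell protease cleavage of bis-AAF-R110 read at Ex/Em 485/520. Normalized to DMSO and 15 uM tetraoctylammonium bromide; AC50 from Hill fits.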

[13] = Cell Viability - LYMP1-002 - Assay at 16 hr (AID 948); conditions: LYMP1-002 lymphoblastoid cell viability; series mostly up to 92.2 µM
In short: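 LYMP1-002 human lymphoblastoid cells, 2500/well; 5 hr 37 C; cpd 16 hr 37 C; CellTiter-Glo 30 min RT; luminescence (ATP). Concentration-response, Hill-fit AC50. Pos ctrl tetraoctylammonium bromide.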

[14] = MultiTox-Fluor Cytotoxicity Assay - LYMP1-002 - Live Cells (AID 955); conditions: LYMP1-002 lymphoblastoid live-cell protease fluorescence viability; series mostly up to 46.1 µM
In short: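 Human lymphoblastoid LYMP1-002 cells, 2500/well in complete medium, rested 5 hr at 37 C, then exposed to compounds for 16 hr at 37 C. Live-cell protease cleavage of GF-AFC read by fluorescence (Ex/Em 405/510) after 60 min at room temperature; AC50 from Hill fits.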

[15] = MultiTox-Fluor Cytotoxicity Assay - LYMP1-003 - Live Cells (AID 962); conditions: LYMP1-003 lymphoblastoid cells, MultiTox-Fluor live-cell protease fluorescence; series mostly up to 92.2 µM;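 also: cytotoxic hits lower the live-cell protease signal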
In short: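 LYMP1-003 human lymphoblastoid cells (2500/well) in complete medium were preincubated 5 hr at 37 C, then exposed to compounds for 16 hr at 37 C. Live-cell protease cleavage of GF-AFC read by fluorescence (Ex/Em 405/510); AC50 from Hill fits.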

[16] = Cell Viability - LYMP1-003 - Assay at 24 hr (AID 963); conditions: LYMP1-003 lymphoblastoid cell viability; series mostly up to 92.2 µM
In short: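 Human lymphoblastoid LYMP1-003 cells (2500/well) were rested 5 hr at 37 C, then exposed to compounds in complete medium for 24 hr at 37 C. Cellular ATP was quantified by CellTiter-Glo luminescence, and AC50 values came from Hill fits of concentration-response data.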

[17] = Cell Viability - LYMP1-002 - Assay at 24 hr (AID 993); conditions: LYMP1-002 lymphoblastoid cells viability; series mostly up to 92.2 µM
In short: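 Human lymphoblastoid LYMP1-002 cells, 2500/well in complete medium, were treated with compounds for 24 h at 37 C; intracellular ATP was read by CellTiter-Glo luminescence. AC50 values came from Hill-equation fits of qHTS concentration-response data.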

[18] = qHTS Assay for Identification of Small Molecule Inducers of Hypoxia Response (AID 2120; active = well fitted curve in the direction sought with a large enough effect in the signal ratio, with a control signal flat, not every such curve was filed as active; the % refers to the signal ratio); conditions: hypoxia response reporter cells, beta-lactamase ratio readout; series mostly up to 104 µM
In short: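 HRE-beta-lactamase reporter in CellSensor HRE-bla ME-180 cells, 2500 cells/well in Opti-MEM with 0.5% dialyzed FBS; compounds tested as titration series, 17 h at 37 degrees C. CCF4 substrate 2.5 h at room temperature; AC50 from 460/530 nm ratio.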

[19] = target: Peroxisome proliferator-activated receptor alpha (Homo sapiens) (UniProt Q07869); experiment: qHTS assay for small molecule agonists of the peroxisome proliferator-activated receptor alpha (PPARalpha) signaling pathway (AID 651778); conditions: PathHunter PPARalpha complementation, chemiluminescence, 6 h; max response: stronger effect = higher value
Peroxisome proliferator-activated receptor alpha (Homo sapiens), sequence (Q07869 whole entry, looked up): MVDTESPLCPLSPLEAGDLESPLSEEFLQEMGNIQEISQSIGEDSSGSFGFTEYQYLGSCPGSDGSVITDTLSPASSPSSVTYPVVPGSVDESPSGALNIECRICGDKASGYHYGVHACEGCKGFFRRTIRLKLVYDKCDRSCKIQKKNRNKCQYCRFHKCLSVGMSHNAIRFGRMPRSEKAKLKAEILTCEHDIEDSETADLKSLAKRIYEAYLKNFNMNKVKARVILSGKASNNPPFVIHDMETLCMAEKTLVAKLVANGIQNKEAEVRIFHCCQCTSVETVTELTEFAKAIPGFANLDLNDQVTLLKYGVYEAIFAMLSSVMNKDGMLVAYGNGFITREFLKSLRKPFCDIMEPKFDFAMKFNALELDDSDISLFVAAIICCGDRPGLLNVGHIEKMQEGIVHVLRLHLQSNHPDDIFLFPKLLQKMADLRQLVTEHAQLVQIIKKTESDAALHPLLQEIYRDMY
In short: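 Cells plated at 2,000/well and held overnight at 37 C, 5% CO2, then compound added by pin tool for 6 hr; after PathHunter detection reagent and 60 min at room temperature, chemiluminescence from enzyme complementation was read.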

[20] = qHTS assay for small molecule agonists of the antioxidant response element (ARE) signaling pathway measured by Nrf2-dependant transcriptional activity - cell viability counter screen (AID 720653; active = well fitted curve in the direction sought with a large enough effect in the repeat runs; an effect the other way counts as inactive or inconclusive; also: potency is read from the fitted curve at half-maximal effect); conditions: ARE-bla HepG2 viability, CellTiter-Glo ATP luminescence, 16 h; max response: stronger effect = lower value
In short: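 ARE-bla HepG2 cells (2,000/well) rested 5 hrs at 37C/5% CO2, then exposed to compounds in DMSO for 16 hrs. Viability was read in the same wells as intracellular ATP by luminescence, 30 min at room temperature after reagent addition.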

SMILES: C=C(C#N)C(=O)OCC
- Potency [1]: > 92 µM
- Potency [2]: inactive
- Potency [3]: inactive
- Potency [4]: inactive
- outcome [5]: inactive
- outcome [6]: inactive
- outcome [7]: inactive
- Potency [8]: inactive
- outcome [9]: inactive
- outcome [10]: inactive
- Potency [11]: inactive
- Potency [12]: inactive
- Potency [13]: inactive
- outcome [14]: inactive
- Potency [15]: inactive
- Potency [16]: inactive
- Potency [17]: inactive
- Potency [18]: inactive
- max response [19]: -1.15%
- max response [20]: -14.3%

SMILES: Nc1ccc(-c2ccc(N)c(O)c2)cc1O
- Potency [1]: > 92 µM
- Potency [2]: inactive
- Potency [3]: inactive
- Potency [4]: inactive
- outcome [5]: inactive
- outcome [7]: inactive
- Potency [8]: inactive
- outcome [9]: inactive
- outcome [10]: inactive
- Potency [11]: inactive
- Potency [12]: inactive
- Potency [13]: inactive
- outcome [14]: inactive
- Potency [15]: inactive
- Potency [16]: inactive
- Potency [17]: inactive
- Potency [18]: inactive
- max response [19]: -5.39%
- max response [20]: 1.43%

SMILES: O=CC(=O)c1ccccc1
- Potency [1]: > 92 µM
- Potency [2]: inactive
- Potency [3]: inactive
- Potency [4]: inactive
- outcome [5]: inactive
- outcome [6]: inactive
- outcome [7]: inactive
- Potency [8]: inactive
- outcome [9]: inactive
- outcome [10]: inactive
- Potency [11]: inactive
- Potency [12]: inactive
- Potency [13]: inactive
- outcome [14]: inactive
- Potency [15]: inactive
- Potency [16]: inactive
- Potency [17]: inactive
- Potency [18]: inactive
- max response [19]: -2.48%
- max response [20]: -2.84%

SMILES: Nc1ccc(N=Nc2ccccc2)c(N)c1
- Potency [1]: > 92 µM
- Potency [2]: inactive
- Potency [3]: inactive
- Potency [4]: inactive
- outcome [5]: inactive
- outcome [6]: inactive
- outcome [7]: inactive
- Potency [8]: inactive
- outcome [9]: inactive
- Potency [11]: inactive
- Potency [12]: inactive
- Potency [13]: inactive
- outcome [14]: inactive
- Potency [15]: inactive
- Potency [16]: inactive
- Potency [17]: inactive
- Potency [18]: inactive
- max response [19]: -3.41%
- max response [20]: -16.9%

SMILES: C[C@@H]1CC2(OC(O)[C@]3(C)O[C@H]23)O[C@H]2C[C@@]3(C)[C@@H]4CC[C@H]5C(C)(C)C(O[C@@H]6OC[C@@H](O)[C@H](O)[C@H]6O)CC[C@@]56C[C@@]46CC[C@]3(C)[C@@H]12 (stereo partly drawn)
- Potency [1]: > 92 µM
- Potency [2]: 31.6 µM (active)
- Potency [3]: inactive
- Potency [4]: inactive
- outcome [9]: inactive
- Potency [12]: inactive
- outcome [14]: inactive
- Potency [15]: inactive
- Potency [16]: inactive
- Potency [18]: inactive
- max response [19]: 6.75%
- Potency [20]: 70.8 µM (active)

SMILES: O=C(O)c1cc(N=Nc2ccc([N+](=O)[O-])cc2)ccc1O
- Potency [1]: > 92 µM
- Potency [2]: inactive
- Potency [3]: inactive
- Potency [4]: inactive
- outcome [5]: inactive
- outcome [6]: inactive
- outcome [7]: inactive
- Potency [8]: inactive
- outcome [9]: inactive
- Potency [11]: inactive
- Potency [12]: inactive
- Potency [13]: inactive
- outcome [14]: inactive
- Potency [15]: inactive
- Potency [16]: inactive
- Potency [17]: inactive
- max response [19]: -12.2%
- max response [20]: -5.1%
